Over roughly 33,000 sequences, “e-score” has its median near -0.038; the highest 2% begin near 0.33. For the sample, the highest values were picked, then their nearest neighbours and some sequences at random.
target: T1, GST-Rok-C97-191 (Bacillus subtilis subsp. subtilis str. …, UniProt O34857 97-191); test: protein binding microarray; Rok is a gene silencer of Bacillus subtilis; high values mean tight binding; details: protein: recombinant; tags: GST (pTH5325, pDEST15-Magic modified); dsDNA, one strand shown
T1 sequence: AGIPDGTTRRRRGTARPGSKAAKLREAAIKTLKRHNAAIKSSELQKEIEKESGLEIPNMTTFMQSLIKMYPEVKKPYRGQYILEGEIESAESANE
Summary of the method: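 Each has a 25-mer constant primer and a 35-mer variable part from a de Bruijn sequence of order 10, covering every non-palindromic 8-mer at least 32 times (palindromic 16). Preference for each 8-mer is given as a rank-based, unitless enrichment score (E-score). Its range runs from 0.5 (most favored) to −0.5 (most disfavored).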

Sequence | binding signal
CGATATAG | 0.238 E-score
GGACAGAC | -0.0976 E-score
ACAATTTG | 0.104 E-score
AACTACAC | 0.33 E-score
GTATATGA | 0.224 E-score
AAATAGTC | 0.049 E-score
GTAAATTA | 0.378 E-score
ATTACCAC | 0.181 E-score
CACAAGTG | -0.00102 E-score
GGCTTGAA | -0.105 E-score
ACGTTTTC | 0.12 E-score
TATAAAAA | 0.244 E-score
CTAAAATA | 0.295 E-score
ACGTGGCA | -0.0377 E-score
GGCAAGTA | 0.0714 E-score
ATGCCCAC | -0.129 E-score
AATTTCTC | 0.198 E-score
AAGTTGCA | 0.0502 E-score
ACCTCACT | -0.0237 E-score
GCTATATA | 0.355 E-score
GGTAACGA | 0.0496 E-score
CAGGTAGA | 0.223 E-score
AAACATAT | 0.276 E-score
TCAGCCGA | -0.0187 E-score
AGTGGTAG | 0.378 E-score

Sequence | binding signal
AGTTTCTG | 0.0882 E-score
GTCTGACA | -0.163 E-score
AGAAACCG | -0.049 E-score
ACGGTAGT | 0.408 E-score
TGCGACAA | -0.0569 E-score
AATATACG | 0.225 E-score
AAAAGTAG | 0.344 E-score
AAGGAGCG | -0.2 E-score
AGGTATTC | -0.0121 E-score
GGTACTAA | 0.249 E-score
ATAGTAAA | 0.357 E-score
AGCTTCTG | -0.0648 E-score
ACCTTCGG | -0.173 E-score
AAAAAGAG | -0.0136 E-score
AAGTCTAA | -0.0843 E-score
GAAGATAA | 0.224 E-score
CGAATCAA | -0.196 E-score
ATTTTCCA | 0.105 E-score
GCATGCTA | 0.0693 E-score
ATTCTATA | 0.224 E-score
AACTAACG | 0.263 E-score
CGAATGAG | -0.0259 E-score
CAACGGTA | 0.207 E-score
AAAACTAT | 0.415 E-score
CTAAACTA | 0.386 E-score

Sequence | binding signal
AAGTACTG | 0.145 E-score
GCCGCAAC | -0.128 E-score
ACAAGGAG | -0.167 E-score
AATTTTTA | 0.167 E-score
CACTACTC | -0.0277 E-score
CTAGCTAG | 0.294 E-score
CGGAGTCC | -0.199 E-score
GGGTAGTA | 0.3 E-score
ATACTACC | 0.379 E-score
AAACTCTT | 0.063 E-score
CTATCTAC | 0.433 E-score
AATGTACC | 0.373 E-score
CAGAAATA | 0.254 E-score
ATACATAA | 0.273 E-score
GCTCGGTA | 0.0228 E-score
AGAATGCG | 0.105 E-score
GGATGAAC | 0.0137 E-score
AAGTGGTA | 0.385 E-score
AACTACAG | 0.327 E-score
AAGAGAGC | -0.136 E-score
ACTATTAA | 0.302 E-score
ATATTATA | 0.379 E-score
AAATACTG | 0.283 E-score
GTTAGATA | 0.321 E-score
AATATACA | 0.394 E-score

Sequence | binding signal
CATTAATA | 0.186 E-score
TATTTACA | 0.235 E-score
CACCTCGC | -0.148 E-score
AGTAGAAA | 0.448 E-score
GCATAGAC | -0.0624 E-score
AGACCTAG | 0.0543 E-score
AAACTATG | 0.229 E-score
GAATTACA | 0.275 E-score
GACCGCTA | 0.0642 E-score
CAATGAAA | -0.098 E-score
GTGTAGAA | 0.293 E-score
AGACTACT | 0.198 E-score
AAACTAGT | 0.445 E-score
AAAGCGAG | -0.169 E-score
ACCAGGCG | -0.1 E-score
TACAGTCA | 0.144 E-score
ACCTTCCG | -0.0992 E-score
AAGGATGA | -0.0751 E-score
CTATATCA | 0.185 E-score
GGTAAAGA | 0.177 E-score
ACGTATAA | 0.268 E-score
AAGGTAGC | 0.158 E-score
AGTACTCA | -0.0984 E-score
AATTCGAT | 0.215 E-score
GTTAACGA | 0.0428 E-score

Sequence | binding signal
AGTAATTG | 0.31 E-score
AGCTATTA | 0.315 E-score
ATGTAGTC | 0.156 E-score
AAGGGCAG | -0.195 E-score
AAACTACT | 0.464 E-score
ATATAGTG | 0.253 E-score
AAAGTTCT | 0.145 E-score
AATATAGG | 0.0639 E-score
AATATTGG | -0.0277 E-score
ATATAATC | 0.201 E-score
GCGTAGAC | -0.111 E-score
AAAATTTA | 0.282 E-score
ACCTACTC | 0.0493 E-score
ATTAGAAA | 0.282 E-score
GATAGTAA | 0.367 E-score
CAATAATA | 0.312 E-score
AGAGTTTC | -0.0267 E-score
GCTAACAC | -0.0971 E-score
CAAATCTA | 0.354 E-score
AGCGGCCG | -0.112 E-score
GATTGTAC | 0.365 E-score
GTGATATA | 0.245 E-score
GTATTGTA | 0.212 E-score
GAGTTCAC | 0.0331 E-score
AATACATA | 0.308 E-score

Sequence | binding signal
ACTACTCG | 0.159 E-score
TAACTATA | 0.347 E-score
AGGTAGTC | 0.0784 E-score
AAAACTGG | 0.0097 E-score
AGATTAGC | 0.212 E-score
AATGTATC | 0.187 E-score
ATAATTTA | 0.354 E-score
GACTACAA | -0.00391 E-score
AGGTAGAA | 0.433 E-score
AGATATAA | 0.282 E-score
ATAGGTAA | 0.225 E-score
CTACCCGC | -0.0513 E-score
AGAAACTC | 0.0994 E-score
CATCTGAA | -0.0216 E-score
AGTATCTG | 0.198 E-score
TAACAATA | 0.292 E-score
ATAGAAAA | 0.267 E-score
AAACTACA | 0.387 E-score
GGTAGTAC | 0.268 E-score
CGATCTAC | 0.335 E-score
ACTTATAT | 0.29 E-score
CATCTATA | 0.201 E-score
ACTACTAG | 0.361 E-score
ATAATAAT | 0.31 E-score
TATACAAA | 0.347 E-score

Sequence | binding signal
ACGTCCTG | -0.0421 E-score
GATCTACC | 0.35 E-score
AGTCCAAT | -0.0629 E-score
GTGCAGTA | 0.196 E-score
CCCATTTC | 0.0795 E-score
ATATAGTA | 0.438 E-score
ATCATCTA | 0.148 E-score
CCGACGTA | -0.0042 E-score
CGATAGTA | 0.382 E-score
CCTTCAAC | -0.0251 E-score
AGACTACA | 0.0455 E-score
CAACAGTA | 0.315 E-score
AATATTCC | 0.106 E-score
ATTGGGGA | -0.0754 E-score
ACTAGTAT | 0.409 E-score
AGAACTGG | -0.0864 E-score
AAATATAT | 0.417 E-score
AACCTCAA | -0.0809 E-score
CTTTGTCC | -0.101 E-score
GGGAGCAC | -0.183 E-score
CGTACGTA | 0.05 E-score
TGGTAGAA | 0.468 E-score
GTATAGTA | 0.25 E-score
ACATATTG | 0.232 E-score
ATTGATAG | 0.348 E-score

Sequence | binding signal
ATATACTC | 0.293 E-score
CCTAGATC | 0.0939 E-score
GTAGTTTA | 0.423 E-score
AAGCAAGC | -0.165 E-score
GGGTAGAC | -0.0486 E-score
TTCCTCAA | 0.041 E-score
CTAATTAG | 0.362 E-score
CTAACTCC | -0.00723 E-score
GTTATATA | 0.31 E-score
GACTAGGA | -0.0139 E-score
ATACGTAA | 0.371 E-score
CTAATTCC | 0.159 E-score
CGGTAGAG | -0.0194 E-score
CATTCTAA | 0.12 E-score
ATAGTACG | 0.248 E-score
ATAGTACA | 0.347 E-score
ACTATATG | 0.283 E-score
AACAACTT | 0.144 E-score
CGATGTCA | -0.131 E-score
GCAATTTA | 0.257 E-score
AGTAGGTC | 0.159 E-score
AAAGTACC | 0.291 E-score
CAACCATC | -0.0304 E-score
AGTTGCCA | 0.0801 E-score
CCTGAAAC | -0.0142 E-score

Sequence | binding signal
AATACTCT | 0.131 E-score
CTATATTA | 0.355 E-score
GAATTATC | 0.23 E-score
ACTGGCAT | 0.00831 E-score
AATTTAGT | 0.165 E-score
ACGGAAAG | -0.117 E-score
CATACTAC | 0.284 E-score
CTACCTAG | 0.243 E-score
CAATTATA | 0.291 E-score
ATGACCCA | -0.129 E-score
ACTAAAAT | 0.397 E-score
GGAAACAA | 0.0324 E-score
AGTAGATA | 0.456 E-score
CTCTATAA | 0.0363 E-score
CGACTATC | -0.0118 E-score
CATGGTGC | -0.16 E-score
ACATCGCG | 0.139 E-score
CTAGATAC | 0.204 E-score
GTAGCTAC | 0.428 E-score

From publication PMC6212790, “How bacterial xenogeneic silencer rok distinguishes foreign from self DNA in its resident genome”
